Bioassay records from PubChem BioAssay.
EPAC1 antagonist – EPAC1 (human) antagonism; O95398; EPAC1 GEF assay, Rap1b-BODIPY-GDP exchange fluorescence; Potency, µM (highest dose often 115 µM), without a hit: at the top dose activity change, negative = inhibition, actives largely listed as inhibitors; actives 0.14% (n = 360,000); AID 720709;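 note: potency is the fitted concentration of half-maximal effect; plate controls were vehicle for no effect and positive control for full effect; nearly all actives have a fitted effect of over 50% in size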
TRPML1 agonist – agonists of human TRPML1 channel | activation, % (concentration not given with the values) | Q9GZU1 | actives 0.12% (n = 410,000) | TRPML1-expressing cells, Ca2+ dye fluorescence, FDSS; in the data active = activation above about 50%; inconclusive = mostly about 30% to 49%; note: 0% is about no effect
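Cells: TRPML1-DL, 1X Tet inducer, ~16 h at 37 degrees C/5% CO2. Dye: ABD Ca8 no-wash + quencher, 45-90 min RT. Read: 10 s baseline, compound add, 110 s agonist phase; 54-4 EC80 (4uM final), 110 s antagonist phase.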
EPAC2 antagonist – blocks human EPAC2 exchange factor. Q8WZA2. EPAC2 GEF exchange of Rap1B-BODIPY-GDP, fluorescence. Potency, µM (series often up to 114 µM), for inactives: top-dose activity, negative = inhibition, usual class: inhibitors. actives 0.18% (n = 360,000). AID 720708; note: potency is the fitted concentration of half-maximal effect; % is set by controls: 0 for no effect and ±100 for the full control effect; nearly all actives have a fitted effect of over 45% in size
Target sequence (Q8WZA2 whole entry, looked up): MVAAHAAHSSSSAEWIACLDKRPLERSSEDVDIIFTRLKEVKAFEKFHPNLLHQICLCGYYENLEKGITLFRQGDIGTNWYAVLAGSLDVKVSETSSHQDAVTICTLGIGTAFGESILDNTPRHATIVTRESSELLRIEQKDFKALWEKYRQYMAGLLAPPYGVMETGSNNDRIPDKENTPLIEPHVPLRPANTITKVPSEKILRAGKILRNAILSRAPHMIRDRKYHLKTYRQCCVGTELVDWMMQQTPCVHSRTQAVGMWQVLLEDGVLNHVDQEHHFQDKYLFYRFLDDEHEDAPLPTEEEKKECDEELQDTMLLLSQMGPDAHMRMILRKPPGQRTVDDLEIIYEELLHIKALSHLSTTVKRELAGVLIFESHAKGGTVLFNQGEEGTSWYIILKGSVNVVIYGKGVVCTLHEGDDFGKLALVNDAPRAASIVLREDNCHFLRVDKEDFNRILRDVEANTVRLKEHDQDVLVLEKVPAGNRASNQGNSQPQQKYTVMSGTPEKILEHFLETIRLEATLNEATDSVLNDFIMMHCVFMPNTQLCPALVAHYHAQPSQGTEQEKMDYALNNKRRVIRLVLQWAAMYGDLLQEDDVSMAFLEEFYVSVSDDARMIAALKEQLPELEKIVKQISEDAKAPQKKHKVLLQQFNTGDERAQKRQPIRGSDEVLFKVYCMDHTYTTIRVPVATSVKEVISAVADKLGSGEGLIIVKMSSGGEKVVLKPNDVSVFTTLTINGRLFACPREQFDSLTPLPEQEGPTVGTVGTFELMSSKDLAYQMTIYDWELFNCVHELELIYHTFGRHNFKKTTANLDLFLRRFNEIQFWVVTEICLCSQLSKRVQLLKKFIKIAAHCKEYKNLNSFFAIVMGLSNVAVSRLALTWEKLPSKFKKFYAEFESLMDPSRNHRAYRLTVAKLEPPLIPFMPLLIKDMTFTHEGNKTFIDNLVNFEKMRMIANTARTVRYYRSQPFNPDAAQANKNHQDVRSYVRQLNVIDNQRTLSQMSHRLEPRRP
EPAC1 ag – agonists of human EPAC1; O95398; Potency, µM (top dose mostly 154 µM), for the others: at the highest dose activation, usual class: activators; actives 0.073% (n = 360,000); EPAC1 agonist qHTS, biochemical assay; response scale: 100% = response to 6.5 mM cAMP; AID 720707; note: potency is the fitted concentration of half-maximal effect; nearly all actives have a fitted effect of over 60% in size
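Fluorescent GDP-exchange assay: 100 nM EPAC1 with 250 nM Rap1B preloaded with BODIPY-GDP and 50 uM GDP; compounds tested as concentration series, 5 min at room temperature, then read every 5 min for 30 min (ex 480/em 540 nm); normalized to 6.5 mM cAMP.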
TRPML1 inh – blocks the human TRPML1 channel; TRPML1-inducible cells, Ca2+ dye fluorescence, FDSS; stronger effect = lower value; inhibition of EC80 agonist-evoked calcium signal; activity change, negative = inhibition, % (no concentration beside the values); actives 0.02% (n = 390,000); in the data active = activity change below about -50%; inconclusive = between about -30% and that limit;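 note: stimulus is agonist 54-4 at its EC80 concentration; % is set by controls: 0 for no effect and ±100 for the full control effect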
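Tet-induced TRPML1-DL cells loaded with Ca8 no-wash calcium dye were read kinetically on FDSS. Compound addition was followed by EC80 agonist 54-4 (4 uM final); inhibition was read over 110 s.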
EPAC2 ag – activates human EPAC2 exchange factor. EPAC2 activation, biochemical qHTS; response scale: 100% = 6.5 mM cAMP response. AID 720711. Potency, µM (highest dose often 154 µM), for the others: top-dose activation, usual class: activators. actives 0.079% (n = 360,000); note: potency is the fitted concentration of half-maximal effect; nearly all actives have a fitted effect of over 50% in size
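Compounds were added across a concentration range to EPAC2 (100 nM), RAP1B-BODIPY-GDP (250 nM) and GDP (50 uM). After 5 min at room temperature, fluorescence was recorded at 5-min intervals for 30 min.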
Starred values were filed as active, the others as inactive; ? = inconclusive; . = no result given. Shown are actives, neighbours in structure and some others; about 0.4% of the full set was active somewhere. Unless noted, calls come from the whole dose curve; as a rule, active = well fitted curve in the direction sought with a large enough effect; inconclusive = small, poorly fitted or top-dose-only effect, or another doubt; inactive = no such curve, though single readings can be large; an effect the other way counts as inactive or inconclusive.

SMILES	EPAC1 antagonist	TRPML1 agonist	EPAC2 antagonist	EPAC1 ag	TRPML1 inh	EPAC2 ag
CC1=C(C(=O)OCc2ccc3nsnc3c2)N2C(=O)[C@@H](NC(=O)OCc3ccc4nsnc4c3)[C@H]2SC1	.	3	.	.	.	.
COc1cc2nc(N3CCCN(C)CC3)nc(N3CCN(C)CC3)c2cc1OC	.	-1	.	.	.	.
COc1ccc(O)c(/C=C2/SC(=S)N(Cc3ccccc3)C2=O)c1	-8%	.	8%	4%	.	12%
O=C(NC(=S)Nc1cccc2cc(O)ccc12)c1ccco1	-17%	2	2%	-5%	-59*	17%
Cc1ccc(Oc2c(C(F)(F)F)oc3c(CN4CCC(C)CC4)c(O)ccc3c2=O)cc1	.	1	.	.	-3	.
CC(C)(C)OC(=O)N1CCC(c2c(C(=O)N3CCN(Cc4ccccc4)CC3)cnn2-c2cccc(Cl)c2)CC1	.	92*	.	.	-26	.
O=c1[nH]nc(CNc2ccc(C(F)(F)F)cc2)c2ccccc12	-11%	-1	-14%	-13%	4	-10%
Cc1cc(OC(=O)c2c(C)cc(OC(=O)c3c(C)cc(O)cc3O)cc2O)cc(O)c1C(=O)O	56µM*	1	-3%	-6%	47	2%
COc1ccc(C2Nc3ccccc3C(=O)N2Cc2ccco2)cc1COc1c(C)cccc1C (configuration not stated)	.	-1	.	.	.	.
O=C(O)CCCCCN1C(=O)/C(=C/c2cn(-c3ccccc3)nc2-c2cccs2)SC1=S	50%	0	66%	89µM*	4	24%
COc1ccc(/C=C/c2ccccn2)cc1	.	0	.	.	.	.
CCc1cccc2cc3c(N)c(C(=O)Nc4ccc(S(=O)(=O)N5CCCC5)cc4)sc3nc12	50µM*	?	56µM*	-324%	-7	-100%
Fc1ccc(C(Nc2ccccn2)c2c[nH]c3ccccc23)cc1 (configuration not stated)	-15%	0	45µM*	10%	-6	2%
Cc1cccc(C(=O)NNC(=S)NC(=O)c2cccs2)c1	-5%	66*	-6%	-5%	2	16%
CCOC(=O)C1=C(C)N=c2s/c(=C\c3ccc(C(=O)O)cc3)c(=O)n2C1c1ccc(OC)cc1OC (configuration not stated)	?	-1	?	2%	8	-6%
C[n+]1ccc(/C=C/c2ccc([N+](C)(C)C)cc2)c2ccccc21	.	-1	.	.	.	.
COc1ccc(NC(=O)NS(=O)(=O)c2ccc(C)cc2)cn1	109%	2	27%	100µM*	27	11%
C[n+]1ccc(/C=C/c2cc[n+](C)c3ccccc23)c2ccccc21	.	-1	.	.	.	.
CCn1c2ccccc2c2cc(NC(=O)c3cc(OC)cc(OC)c3)ccc21	4%	0	-1%	10%	11	14%
C=CCOC(=O)C1=C(C)NC(C)=C(C(=O)OCC=C)C1c1ccco1	-14%	2	45µM*	0%	21	2%
COc1ccc(OC)c(/C=C2\SC(=S)N(Cc3cccnc3)C2=O)c1	4%	5	10%	9%	-9	112µM*
COc1cc2nc(N3CCCCC3)nc(NC3CCN(C)CC3)c2cc1OC	.	0	.	.	.	.
[O-][N+]12CCCc3cccc(c31)CCC2	.	3	.	.	.	.
O=[N+]([O-])c1ccc(Nc2nc(NCCN3CCOCC3)nc(Nc3ccc(Cl)cc3)n2)cc1	.	0	.	.	.	.
CCc1ccc(S(=O)(=O)Nc2cc(SCC(=O)O)c(O)c3ccccc23)cc1	89µM*	0	?	?	10	10%
COc1cc2ccccc2cc1C(=O)OCC(=O)Nc1ccc(Br)cc1	.	0	.	.	.	.
